From PubChem BioAssay AID1974 (The Scripps Research Institute Molecular Screening Center, 2009)
Among all 300,000 compounds or so, about 3,200 (1.1%) were called active.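 Rule for the calls: active = inhibition above the campaign mean inhibition plus 3 SD (cut at about 35% in these data); inactive = the rest.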 What follows is part of a selection rich in actives, with near analogues and random picks from the rest.

These compounds were tested against Glutathione S-transferase omega-1 (Homo sapiens) (UniProt P78417) (assay: human GSTO1 enzyme inhibition – biochemical, fluorescence polarization, counter-screen for RBBP9 inhibitor project, primary screen (AID 1974;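 note: 0% = GSTO1-1 with DMSO and 100% = wells lacking GSTO1-1 enzyme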)). Settings: recombinant GSTO1, activity-based probe fluorescence polarization; at 5.96 µM; hits give high values.
Glutathione S-transferase omega-1 (Homo sapiens), sequence (P78417 whole entry, looked up): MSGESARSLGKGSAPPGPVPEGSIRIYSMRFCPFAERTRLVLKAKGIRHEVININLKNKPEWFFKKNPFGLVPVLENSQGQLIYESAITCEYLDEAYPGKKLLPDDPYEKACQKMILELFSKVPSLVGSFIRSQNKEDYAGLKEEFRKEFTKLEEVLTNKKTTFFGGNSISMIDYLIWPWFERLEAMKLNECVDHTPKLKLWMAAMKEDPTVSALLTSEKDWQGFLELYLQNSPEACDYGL

Compound	inhibition
O=S(=O)(Nc1ccc(O)c2ccccc12)c1ccc(OC(F)(F)F)cc1	67.3% (active)
COc1ccc(C(=O)NCC(=O)N/N=C/c2ccc([N+](=O)[O-])s2)cc1OC	27.8% (inactive)
CN(C)CCn1c2c(c(SCC(=O)Nc3ccccc3C(F)(F)F)nc1=O)CCCC2	-0.08% (inactive)
COc1cccc(N2CC(NC(=O)c3ccc4ccccc4c3)CC2=O)c1 (stereo unspecified)	-0.99% (inactive)
Oc1ccc(CNc2ccccc2O)cc1	41.7% (active)
COc1ccccc1CCCNC(=O)C1CCC(=O)N(CCN2CCOCC2)C1 (stereo unspecified)	63.1% (active)
Cc1cccc(N2CCN(c3ccc(NC(=O)/C=C\C(=O)O)cc3)CC2)c1	42.2% (active)
O=C(Nc1cc(S(=O)(=O)N2CCOCC2)ccc1OCC(F)(F)F)c1ccc(N2CCCC2=O)cc1	6.19% (inactive)
Nc1ccccc1/C=N\N=C/c1ccccc1N	8.02% (inactive)
O=C(CNC(=O)c1cccnc1)N/N=C/c1cccnc1	-0.23% (inactive)
CSc1nnc(C2CCCN(CC(=O)Nc3ccccc3N3CCOCC3)C2)n1C(C)C (stereo unspecified)	4.43% (inactive)
Cc1ccnc(NC(=O)CNC(=O)c2ccccc2)c1	-2.68% (inactive)
COc1ccc(NC(=O)CSc2nc3ccccc3c(=O)n2C)cc1	-2.78% (inactive)
NC(=S)N/N=C/c1coc2cc(Cl)ccc2c1=O	0.72% (inactive)
Clc1ccc(C2=CSC3=Nc4cccc5cccc(c45)N23)cc1	58.2% (active)
CSc1nsc(SCC(=O)Nc2cc(C(=O)O)ccc2C)n1	-0.11% (inactive)
CCCCC1=CC2=CC(=O)C(C)(OC(=O)CC)C(=O)C2=CN1CCCOC(C)C (stereo unspecified)	19.3% (inactive)
CCOC(=O)c1c(-c2ccccc2)oc2cc(Br)c(O)c(C=O)c12	0.6% (inactive)
OCCn1c(-c2ccccc2)csc1=Nc1ccccc1	-1.25% (inactive)
O=C(Cc1ccccc1)Nc1cccc(NC(=O)c2ccccc2)c1	-4.68% (inactive)
COc1cc(CC(=O)Nc2nc(-c3ccc(F)c(F)c3)cs2)cc(OC)c1OC	-6.41% (inactive)
Cc1ccc(S(=O)(=O)N2[C@@H](c3cccc(Cl)c3)C(C(=O)O)=CC[C@H]2c2ccc(Cl)c(Cl)c2)cc1	-207% (inactive)
O=c1[nH]c(=O)c2nc3ccccc3nc2[nH]1	5.15% (inactive)

Compound	inhibition
CN(C(=O)COC(=O)c1nc(Cl)ccc1Cl)C1CCS(=O)(=O)C1 (stereo unspecified)	3.97% (inactive)
CN1C(=O)CC(c2ccccc2)C1=O (stereo unspecified)	7.68% (inactive)
CS(=O)(=O)c1ccc(C(=O)OCC(=O)NNC(=O)COc2ccc(Cl)cc2)cc1	1.2% (inactive)
CN(CC(=O)Nc1cccc(F)c1)C(=O)C1CSC2(C)CCC(=O)N12 (stereo unspecified)	-10.9% (inactive)
O=C(N/N=C/c1c[nH]c2ccccc12)c1cc2ccccc2o1	-5.04% (inactive)
CCCC(=O)Nc1ccc2c(c1)nc(CCNC(=O)c1ccco1)n2C	5.94% (inactive)
Cc1cc2nc3c(=O)n(Cc4ccccc4)c(=O)[nH]c3nc2cc1N	44.9% (active)
CCCOc1ccc(/C=N/NC(=O)C2CC2)c(OCCC)c1	5.8% (inactive)
O=C(Nc1cccc(F)c1)c1cc(-c2ccco2)nc2ccccc12	-14.9% (inactive)
O=C(CSc1cccc2cccnc12)N/N=C/c1cccnc1	36.6% (active)
COc1ccc(NC(=O)CN(C)C(=O)c2cccc(S(=O)(=O)N3CCN(c4ccccc4)CC3)c2)cc1	0.96% (inactive)
Cc1nc2nc(C)c(CCC(=O)N3CCN(c4ccccc4)CC3)c(C)n2n1	8.27% (inactive)
Cc1onc(-c2c(F)cccc2Cl)c1C(=O)N(C)CC(=O)Nc1cccc(F)c1	6.99% (inactive)
C=CCNC(=O)c1cc(-c2ccccc2O)on1	3.47% (inactive)
CCN(C(=O)COC(=O)c1cc(NS(=O)(=O)c2ccc(Cl)c([N+](=O)[O-])c2)ccc1O)C1CCCCC1	38.5% (active)
COc1ccc(N2CCN(C(C)=C3C(=O)c4ccccc4C3=O)CC2)cc1	2.82% (inactive)
O=C(Nc1ccc(S(=O)(=O)N2CCCCC2)cc1)C1CCN(C(=O)c2ccc(F)cc2)CC1	-4.69% (inactive)
Cc1cc(Cl)c(S(=O)(=O)Nc2ccc3c(c2)OCCO3)cc1OCC(N)=O	35.7% (active)
COc1ccc(CCNc2cc(N3CCN(C(=O)c4ccccc4OC)CC3)ccc2[N+](=O)[O-])cc1OC	0.42% (inactive)
CCN1CC=C2C(C#N)=C(N)C(C#N)(C#N)[C@H](c3ccoc3)[C@H]2C1	38% (active)
O=C(CN1C(=O)NC2(CCCC2)C1=O)OCCOc1ccc(F)cc1	8.87% (inactive)
Cc1noc(C)c1C(=O)N1CCOCC1	-8.26% (inactive)
CC(OC(=O)CNC(=O)c1ccco1)C(=O)Nc1ccc(Cl)cn1 (stereo unspecified)	1.63% (inactive)

Compound	inhibition
C#CCOCCOCCOCCNc1nc(N2CCN(C(=O)CCCCCCCCCCNC(=O)[C@H](CCCCN)n3cc(C)nn3)CC2)nc(N2CCN(C(=O)CCCCCCCCCCNC(=O)[C@H](CO)n3cc(CCCSC)nn3)CC2)n1	4.17% (inactive)
CCOC(=O)/C=C/c1ccc(C(F)(F)F)cc1S(=O)(=O)NC(C)(C)C	-1.78% (inactive)
Cc1ccc(N(Cc2cc3ccccc3[nH]c2=O)C(=O)c2cccs2)cc1	0.73% (inactive)
O=C(Nc1ccc2nc3n(c(=O)c2c1)CCCC3)c1ccc(Cl)nc1	-3.93% (inactive)
O=C1NCCn2nc3ccccc3c21	3.49% (inactive)
CC(C)N(C(=O)c1ccc(-c2ccccc2F)cc1)C(C)C	0.63% (inactive)
O=C(COC(=O)CNS(=O)(=O)c1ccc(F)c(F)c1F)NC1CCCC1	14.3% (inactive)
COc1cccc(NC(C)=[N+](C)CCNS(=O)(=O)c2ccc(Cl)cc2)c1	8.66% (inactive)
Cc1ccc([C@@H]2CC=C(C(=O)O)[C@H](c3cccc(Cl)c3)N2S(=O)(=O)c2ccc(C)cc2)cc1	-107% (inactive)
O=C(O)c1cccc(NC(=S)N/N=C/c2c[nH]c3ccccc23)c1	48.7% (active)
CN(C)c1ccc(S(=O)(=O)NCC(=O)NCC2CCCCC2)cc1[N+](=O)[O-]	-5.25% (inactive)
Cc1ccsc1/C=N/NC(=O)Cc1cc(=O)[nH][nH]1	37.2% (active)
CCc1nnc(NC(=O)CSc2nc(SC)ns2)s1	47.1% (active)
COc1ccc(OC)c(Nc2nc(-c3ccc(O)c(O)c3)cs2)c1	57.3% (active)
Cc1ccc(SCc2cc(=O)[nH]c(N3CCCCC3)n2)cc1	-1.38% (inactive)
O=C(OCc1nnc(-c2ccccc2)o1)c1cc(=O)[nH]c2ccccc12	8.64% (inactive)
COc1ccc(CNC(=O)[C@@H]2CC=C[C@@H]3CCN(C4CC4)C(=O)[C@@H]32)cc1	-0.21% (inactive)
CC(C)(C)c1ccc(C(=O)NCc2ccco2)cc1	-7.66% (inactive)
CC(NC(=O)c1ccccc1F)c1cccc2ccccc12 (stereo unspecified)	2.21% (inactive)
O=[N+]([O-])c1ccc(C=Nc2ccc(Cl)cc2Cl)s1	38.5% (active)
CC1(OC(=O)C2CCCC2)C(=O)C=C2C=C(c3ccc(C#N)cc3)OC=C2C1=O (stereo unspecified)	24.5% (inactive)
CCCCN1C(N)=NC[C@@H]1Cc1ccccc1	-4.9% (inactive)
O=C(NCCC1CCCCN1S(=O)(=O)c1ccc(Cl)cc1)C(=O)NCc1ccco1 (stereo unspecified)	-0.26% (inactive)

Compound	inhibition
CCOc1ccc(/C=N/NC(=O)CSc2ccccn2)cc1O	1.26% (inactive)
CCCCn1c(N)c(N(CC(C)C)C(=O)CN(C)S(=O)(=O)c2ccc(F)cc2)c(=O)[nH]c1=O	16.4% (inactive)
CC(=O)c1c(C)[nH]c(C(=O)CN2C(=O)NC(C)(C)C2=O)c1C	-0.38% (inactive)
C#CCOCCOCCOCCNc1nc(N2CCN(C(=O)Cn3cc(CCCCN)nn3)CC2)nc(N2CCN(C(=O)[C@H](CCCCN)n3cc(CCC(=O)O)nn3)CC2)n1	6.12% (inactive)
O=S(=O)(ON(c1ccccc1)S(=O)(=O)c1ccccc1)c1ccccc1	-0.47% (inactive)
COc1ccc2oc(C(=O)N(CC(C)C)C3CCS(=O)(=O)C3)c(C)c2c1 (stereo unspecified)	-0.98% (inactive)
COCCn1c(SC(C)C(=O)NC2CC2)nnc1-c1cccc(C)c1 (stereo unspecified)	12.9% (inactive)
CCN(CCCNC(=O)CCn1c(=O)[nH]c2ccsc2c1=O)c1ccccc1	0.71% (inactive)
Cc1c(C)n2c(SCC(=O)NC3CCCC3)nnc2[nH]c1=O	3.72% (inactive)
COc1ccc(-c2csc3ncnc(N4CCN(S(=O)(=O)c5cccc(F)c5)CC4)c23)cc1	-26.4% (inactive)
NC(=O)NCCCC(=O)O	6.89% (inactive)
CCOc1ccc(C(C)=O)cc1COC(=O)CN1C(=O)NC2(CCCC2)C1=O	10.1% (inactive)
[O-][n+]1ccc(OCc2ccccc2)cc1	10.9% (inactive)
CC1(c2nnc(-c3ccncc3)o2)CC(c2cccnc2)=NO1 (stereo unspecified)	7.77% (inactive)
COc1ccc(C(CCN(Cc2ccc(OC)c(OC)c2)C(=O)CCl)c2ccccc2)cc1 (stereo unspecified)	87% (active)
CC(=O)CC[C@@H](C)O[C@@H]1OC(C)[C@H](O)CC1O (stereo partly specified)	-1.35% (inactive)
CC(C)CN(C(=O)COC(=O)c1ccc(Cl)c(N)c1)c1c(N)n(Cc2ccccc2)c(=O)[nH]c1=O	3.23% (inactive)
O=C(NCCSc1ncc(-c2ccccc2)[nH]1)c1ccco1	5.65% (inactive)
CC(=O)Nc1ccc(C(=O)Nc2cccc(S(=O)(=O)NC3=NCCC3)c2)cc1	0.43% (inactive)
CC1C(=O)Nc2ccccc2N1C(=O)c1c(F)cccc1F (stereo unspecified)	4.45% (inactive)
Cc1cccc(NC(=O)c2ccc(S(=O)(=O)N(C)CC3CCCO3)cc2)c1C (stereo unspecified)	-5.06% (inactive)
O=C(NCc1ccccn1)c1ccc2nc(-c3ccco3)c(-c3ccco3)nc2c1	82.7% (active)
